In PubChem BioAssay AID624126 (The Scripps Research Institute Molecular Screening Center, 2012) one finds activation data, which are given here for 91 compounds.

About 1,400 (0.39%) of roughly 360,000 compounds were called active. The sample holds actives, similar compounds and a random draw of the others, so the mix is not that of the screen.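 How the source made its calls: active means activation above its plate's cutoff, the mean activation of sample wells plus 3 SD; inactive means the rest.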

Sequence of Muscarinic acetylcholine receptor M4 (Homo sapiens) (P08173 whole entry, looked up): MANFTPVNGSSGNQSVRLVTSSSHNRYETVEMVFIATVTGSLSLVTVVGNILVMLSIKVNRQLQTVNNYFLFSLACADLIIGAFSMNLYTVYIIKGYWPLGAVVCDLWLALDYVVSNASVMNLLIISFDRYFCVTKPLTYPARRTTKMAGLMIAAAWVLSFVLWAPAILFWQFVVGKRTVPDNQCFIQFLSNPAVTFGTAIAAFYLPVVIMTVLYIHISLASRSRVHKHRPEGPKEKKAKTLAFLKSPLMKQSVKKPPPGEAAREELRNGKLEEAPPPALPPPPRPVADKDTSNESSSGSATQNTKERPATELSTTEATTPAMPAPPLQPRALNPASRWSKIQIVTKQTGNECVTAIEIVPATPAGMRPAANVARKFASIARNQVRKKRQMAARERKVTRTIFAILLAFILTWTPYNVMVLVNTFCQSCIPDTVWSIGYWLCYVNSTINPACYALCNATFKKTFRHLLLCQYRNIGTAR

The experiment has as its target Muscarinic acetylcholine receptor M4 (Homo sapiens) (UniProt P08173). Briefly: CHRM4 PAMs potentiating acetylcholine calcium signal – CHO-K1 cells, Fluo-8 calcium fluorescence, primary screen (AID 624126). To be noted: CHO-K1 hM4/Gqi5, Fluo-8 calcium fluorescence, ACh EC20; at 3 µM; stronger effect = higher value; 0% = ACh EC20, 100% = maximal ACh.
As to `CCNC(=O)CCc1nc(-c2ccc(C(C)(C)C)cc2)no1`, the activation was 1.74% (inactive).
The figure for `Cc1cnc(C(=O)N2CCCC(N3CCN(c4ccccc4F)CC3)C2)cn1` (stereo unspecified) is 6.32% (inactive).
The result for `CCc1nnc(NS(=O)(=O)c2ccc(NC(=O)c3cccc(OC(F)(F)C(F)F)c3)cc2)s1` reads 13.1% (active); that for `Cc1ccc(S(=O)(=O)N(C)C)cc1NC(=O)C(C)OC(=O)c1ccc2ccccc2n1` (stereo unspecified), 21.1% (inactive).
The figure for `COc1ccccc1CN1CCCC(N2CCN(c3ccc(F)cc3)CC2)C1` (stereo unspecified) is -7.29% (inactive); for `CCCn1nc(NS(=O)(=O)c2ccccc2)c2cc3cc(C)ccc3nc21` it is 9.07% (inactive); for `O=C(CN1CCSCC1)N/N=C/c1ccc(F)cc1F` it is 4.64% (inactive).
For `O=C(CCN1C(=O)c2ccccc2C1=O)NCCCn1ccnc1`, the activation is 8.67% (inactive).
The figure for `CC(C)Oc1ccccc1C(=O)NC(CO)C(=O)O` (stereo unspecified) is 7.23% (inactive).
`Cc1ccc(S(=O)(=O)N2CCN(C(=O)COC(=O)c3c(C)cc(C)cc3C)CC2)c(C)c1`: the activation was -3.37% (inactive).
The figure for `O=C(NCCCn1ccnc1)/C(=C\c1ccccc1F)NC(=O)c1ccccc1` is -3.09% (inactive); for `O=C(OC12CC3CC(CC(C3)C1)C2)c1ccc(NCc2cc(O)ccc2O)cc1` it is 15.5% (active).
For the compound `CCOC(=O)c1sc(NC(=O)C2CSC3(C)CCC(=O)N23)nc1C` (stereo unspecified), the activation was 2.06% (inactive).
On to `O=C(COC(=O)c1ncc(Cl)c(Cl)c1Cl)NCc1ccccc1`, for which the activation was 16.7% (inactive).
The result for `CC1CN(CCOc2ccccc2[N+](=O)[O-])CC(C)O1` (stereo unspecified) reads 1.64% (inactive); that for `O=C(Nc1ccc(N2C(=O)c3cccc4cccc(c34)C2=O)cc1)c1ccc(N2CCCCC2)c([N+](=O)[O-])c1`, 4.02% (inactive); that for `CCOc1ccc(-n2c(SCC(=O)Nc3cc(C(=O)O)ccc3Cl)nc3ccccc3c2=O)cc1`, 17.1% (active).
The figure for `CCN(CC(=O)NCc1cccs1)C(=O)c1ccccc1F` is 0.45% (inactive).
The result for `O=C(Nc1ccc(C2CC2(Cl)Cl)cc1)c1cccc([N+](=O)[O-])c1` (stereo unspecified) reads -15.5% (inactive); that for `Cc1ccc(-c2cc(C(=O)NCc3cn(C)nc3C)c3cc(Br)ccc3n2)cc1`, -8.1% (inactive); that for `O=C(O)CCn1cc(/C=C/C(=O)c2ccc(Cl)cc2)c(-c2cccc(Br)c2)n1`, -5.08% (inactive).
In the case of `Cc1cc2c(cc1C)[n+](C)cn2CC(O)COCC1CC=CCC1` (stereo unspecified), the activation was 4.04% (inactive).
Regarding `O=C(c1ccccc1)N1CCN(c2ccc([N+](=O)[O-])c(NCc3ccco3)c2)CC1`, the activation was 21.4% (active).
The figure for `CCc1ccccc1OCC(=O)Nc1nnc(C2CC2)s1` is 2.68% (inactive).
The figure for `CC(C)(C)C(=O)Nc1ccc(-c2cn3cccnc3n2)cc1` is 1.07% (inactive); for `CCOc1ccc(S(=O)(=O)Nc2cccc(C(=O)NCC3(N4CCCCC4)CCCCC3)c2)cc1` it is -3.09% (inactive).
The result for `NCC(=O)c1cccc2ccc[n+]([O-])c12` reads 17.3% (active); that for `Cc1[nH]c2c(C(=O)N3CCCC(CCC(=O)NCc4ccccc4F)C3)cccc2c1C` (stereo unspecified), -3.21% (inactive); that for `COC(=O)c1c(NC(=O)COC(=O)[C@@H](NS(=O)(=O)c2ccccc2)C(C)C)sc2c1CCC2`, -4.52% (inactive).
With `CC(NS(=O)(=O)c1ccc(OCC(=O)N2CCCC2)cc1)c1ccccc1` (stereo unspecified), the activation is 1.05% (inactive).
The figure for `CC(C)Oc1ccc(C(=O)Nc2cc(=O)n(C)c(=O)n2C)cc1` is 5.54% (inactive); for `CC(C)(C)C(=O)CN1C2=NCCN2c2ccccc21` it is -8.44% (inactive).
As for `CCOC(=O)c1sc(NC(=O)CSc2n[nH]c(CC)n2)nc1C`, the activation was -9.01% (inactive).
The result for `Cc1cccc(-n2c(SCC(N)=O)nc3c(c2=O)C2(CCCCC2)Cc2ccccc2-3)c1` reads -5.47% (inactive); that for `COc1ccc(NC(=O)C(C)SCc2ccccc2)cc1` (stereo unspecified), 0.44% (inactive).
The result for `Cc1nc(CN2CCN(C(=O)CCc3nnc(Cc4c[nH]c5ccccc45)o3)CC2)cs1` reads -5.85% (inactive); that for `COc1ccc(N2CC(C(=O)N[C@@H](C)C(=O)N3CCCCC3)CC2=O)cc1` (stereo partly specified), -1.42% (inactive).
The figure for `CCS(=O)(=O)Nc1cccc(-c2cc(-c3ccccc3)c3cc(C)ccc3n2)c1` is -23% (inactive); for `COc1cccc(C2=CC(=O)C[C@H](c3ccc(F)cc3)C2)c1OC` it is 2.96% (inactive); for `CCCc1cc(=O)[nH]c(SCC(=O)c2c(N)n(CC(C)C)c(=O)n(C)c2=O)n1` it is 25.4% (active).
`CC(=O)NC(NC(=S)Nc1c(C)n(C)n(-c2ccccc2)c1=O)C(Cl)(Cl)Cl` (stereo unspecified): the activation was -1.16% (inactive).
The result for `COC(=O)c1ccc(CNC(=O)C2CCC(=O)N(Cc3ccccn3)C2)cc1` (stereo unspecified) reads 13.8% (active); that for `O=[N+]([O-])c1ccc2[nH]c3c(c2c1)CCCC3O` (stereo unspecified), 6.6% (inactive).
Turning to `O=C(CN1C(=O)S/C(=C\c2ccccc2F)C1=O)NCCCn1ccnc1`, the activation is 17.2% (active).
The result for `CC(C)n1ncc2c(C(=O)N3CCN(Cc4cccs4)CC3)cc(C3CC3)nc21` reads 3.71% (inactive); that for `O=C(Nc1cc(F)ccc1F)c1ccc2c(=O)n3c(nc2c1)CCC3`, 3.59% (inactive).
The result for `Cc1cc2[nH]ncc2cc1NC(=S)NC(=O)c1ccccc1` reads 31.9% (active).
For `Cc1cc(OC(C)C(=O)Nc2ccc(S(=O)(=O)Nc3onc(C)c3C)cc2)cc(C)c1Cl` (stereo unspecified), the activation was -0.5% (inactive).
The result for `O=C1OCC2=C1C(c1ccccc1)CC(=O)N2c1cccc(F)c1` (stereo unspecified) reads 11.7% (inactive); that for `O=C(OCC(=O)N(CCc1ccccc1)Cc1ccccc1)c1ccccc1[N+](=O)[O-]`, -11% (inactive); that for `O=C1NC[C@@H](c2ccccc2)OC(=O)[C@H](Cc2ccc(F)cc2)CC/C=C/C[C@H]1CC(=O)N(CCO)Cc1ccccc1`, -11.5% (inactive).
The result for `O=C(CSc1nnnn1-c1ccccc1)NCc1ccco1` reads -4.53% (inactive).
On to `Cc1ccn2cc(-c3nonc3C)cc2c1`, for which the activation was 3.14% (inactive).
The result for `C=CCC1(CC=C)CCCN1C(=O)CC1C(=O)NCCN1Cc1ccccc1OC` (stereo unspecified) reads 9.2% (inactive); that for `COC(=O)c1ccc(OC(=O)c2nn(C)cc2Cl)c(OC)c1`, 22% (active).
The figure for `COCCn1c(SCC(=O)Nc2ccc(F)cc2F)nc2c(c1=O)SCC2` is 0.05% (inactive); for `Cc1cc(C)cc(N)c1` it is -1.71% (inactive); for `Cc1nc(N)sc1N=Nc1c(C)n(C)n(-c2ccccc2)c1=O` it is 3.22% (inactive).
The result for `COC(=O)[C@]12CCCCC=C1N(Cc1ccc3c(c1)OCO3)C(=O)[C@H](CC(=O)NCc1cccs1)C2` reads -4.76% (inactive); that for `Cc1c(C(=O)NNC(=O)c2ccncc2)oc2ccccc12`, 5.49% (inactive).
With `CN(C(=O)COC(=O)c1cc(-c2ccco2)nc2ccccc12)C1CCS(=O)(=O)C1` (stereo unspecified), the activation was -1.7% (inactive).
The figure for `COc1ccccc1N1CCN(Cc2cc(OC)c3c(c2)OCO3)CC1` is -6.02% (inactive); for `CC(Sc1ncnc2c1cnn2-c1ccccc1)C(=O)Nc1ccc(N2CCOCC2)cc1` (stereo unspecified) it is 23.6% (active).
The figure for `CCC(=O)c1cc(F)ccc1OCC(=O)Nc1ccc2c(c1)OCCO2` is -4.48% (inactive); for `COc1cc(CC(=O)N2CCC(n3nccc3NC(=O)C3CC3)CC2)cc(OC)c1OC` it is 0.58% (inactive); for `O=C(NCc1ccncc1)NC12CC3CC(CC(C3)C1)C2` it is 21.2% (active).
As to `O=C(Nc1ccc2c(c1)OCCO2)C(C1CC1)N1CCC(Cc2ccccc2)CC1` (stereo unspecified), the activation is -15.2% (inactive).
The figure for `Cc1ccc(Cn2c(=N)c(S(=O)(=O)c3ccc(C)cc3)cc3c(=O)n4ccccc4nc32)cc1` is 3.3% (inactive).
The figure for `CC1=NN(C(=O)CCCc2ccccc2)C(O)(C(F)(F)F)C1` (stereo unspecified) is 9.78% (inactive); for `CC(Oc1ccccc1)C(=O)Nc1c2c(nn1-c1ccccc1)CS(=O)C2` (stereo unspecified) it is -0.93% (inactive); for `Cc1ccc(S(=O)(=O)N2CCN(C(=O)CSc3cc(C)ccc3C)CC2)c(C)c1` it is 18.8% (active).
The figure for `CCOc1ncccc1C(=O)Nc1ccc2c(c1)OCCO2` is -0.95% (inactive).
`CCN1C(=O)c2cccc3c(S(=O)(=O)Nc4ccccc4O)ccc1c23`: the activation was 17.5% (active).
The figure for `COC(=O)CSc1ncnc2c1cnn2-c1ccc(C)cc1C` is 1.46% (inactive); for `Cc1cc(C)c(S(=O)(=O)NCCCN2CCOCC2)cc1Br` it is -4.24% (inactive).
The result for `Cc1noc(NS(=O)(=O)c2ccc(NC(=O)c3oc4ccc(F)cc4c3C)cc2)c1C` reads -0.81% (inactive).
The figure for `O=C(O)CCS(=O)(=O)c1ccc(-c2ccccc2)cc1` is 20.7% (active).
On to `CSc1nc(C)cc(SC(C(C)=O)C(=O)Nc2ccccc2)n1` (stereo unspecified), for which the activation was 22.6% (active).
The result for `O=C(CCc1nc(-c2ccccc2)no1)Nc1cccc(C(=O)NC2CC2)c1` reads 10.1% (inactive).
The result for `O=C(Cn1nc(CNc2ccc(Cl)cc2)[n+]2c1CCCCC2)c1ccc(Cl)cc1` reads -0.75% (inactive).
On to `CCOC(=O)CNC(=O)CSc1ccc2nnc(-c3cccnc3)n2n1`, for which the activation was -1.25% (inactive).
The result for `COc1cc(C(=O)N2CCN(C3CCC(C)CC3)CC2)cc(OC)c1OC` (stereo unspecified) reads -7.26% (inactive).
On to `O=c1c2ccccc2nc2n1C1(CCCCC1)Cc1ccccc1-2`, for which the activation is 21.2% (active).
The figure for `COC(=O)c1ccc(COC(=O)c2cnc(Cl)c(Cl)c2)cc1` is 1.26% (inactive); for `CCCc1cc(=O)[nH]c(SCC(=O)N2C(C)CCCC2C)n1` (stereo unspecified) it is 2.48% (inactive).
Take `CN(CCc1ccccc1)C(=O)c1cccc(NC(=O)Cc2cccc(NC(=O)C3CCCN(C(=O)C4CCC4)C3)c2)c1` (stereo unspecified): the activation is -5.03% (inactive).
The result for `COc1ccc(CN2C(=O)C(CC(=O)NC3CCCCC3)CC(C(=O)N3CCOCC3)=C2C)cc1` (stereo unspecified) reads 0.19% (inactive); that for `COCCNc1nnc(SCC(=O)NNC(=O)c2ccco2)s1`, 2.78% (inactive).
Take `Cc1c(C(=O)c2cccc([N+](=O)[O-])c2)c2ccccn2c1CCC#N`: the activation is -5.93% (inactive).
The result for `O=C(NCCNc1ccccc1[N+](=O)[O-])c1ccccc1F` reads -0.9% (inactive); that for `Cc1noc(C)c1NC(=O)N(C)C[C@@H]1Oc2cc(Br)ccc2S(=O)(=O)N([C@@H](C)CO)C[C@H]1C`, 3.07% (inactive).
